Source: PubChem BioAssay (NCATS)
Records with an inconclusive call do not appear. The source made the active and inactive calls. Calls come from the whole dose curve; as a rule, active = well fitted inhibition curve with a large enough effect; inconclusive = small, poorly fitted or top-dose-only effect; inactive = flat fitted curve, though single readings scatter.

Test: qHTS of Trypanosoma Brucei Inhibitors: LOPAC Validation (AID 624147); note: 0% is about no effect
Details: purified enzyme assay, luminescence, 45 min; series mostly up to 57.5 µM; activity change, negative = inhibition: at the top concentration
Text: Members of the Trypanosomatidae family of parasitic protozoans cause a spectrum of diseases throughout the tropical and subtropical world. Sleeping sickness, caused by two subspecies of Trypanosoma brucei, is endemic to areas of sub-Saharan Africa, while Chagas' disease, a manifestation of Trypanosoma cruzi infection, is prevalent throughout Central and South America. In addition, many species of Leishmania are responsible for a range of cutaneous and visceral diseases, causing ulcers, destructive lesions and kalaazar, a lethal infection of the viscera. These diseases cause severe public health and economic burdens on populations that are often already caught in a tragic cycle of poverty, poor nutrition and disease. Collectively, parasites of the trypanosomatid family infect 30 million people worldwide (~500 million live in endemic areas), and account for ~130K deaths annually. Existing treatments have developed little in the past 50 years, and suffer from toxicity, poor efficacy and resistance; the goal of this project is to develop lead drugs that will be suitable for entry into pre-clinical trials.
Glycolysis in axenically cultured T. cruzi, representing the intracellular pathogenic stage, is also essential for these parasites. {Engel, 1987} This project aims to discover and optimize selective inhibitors of the glycolytic enzyme pyruvate kinase (PYK) from Trypanosoma brucei, the parasite that causes sleeping sickness. […] Trypanosomatid PYKs show significant differences from their human counterparts including only 47-50% sequence identity and different allosteric and activation properties.{Callens, 1992} To this end, a qHTS was done against the MLSMR to discover inhibitors.
NIH Molecular Libraries Probe Production Network [MLPCN]
NIH Chemical Genomics Center [NCGC]
PI Name: Malcolm Walkinshaw, University of Edinburgh
2 uL of TbPYK/substrate buffer (columns 1-3, 5-48) are dispensed into Greiner white solid bottom 1536-well assay plates; column 4 receives only TEA buffer as 0x TbPYK controls. Compounds are then transferred via Kalypsys pin tool equipped with 1536-pin array (10 nL slotted pins, V&P Scientific, San Diego, CA). Following addition of compound, 2 uL of ADP (130 uM final concentration, all columns) is added to initiate the reaction. The plates are then incubated at room temperature for 45 minutes. Kinase-Glo Plus reagent is added (3 uL) and plates incubated for 10 minutes, before being transferred to a ViewLux high-throughput CCD imager (PerkinElmer) wherein single end-point measurements of luminescence are acquired using a clear filter. All reagents are diluted in an assay buffer consisting of 50 mM TEA (pH 7.2), 100 mM KCl, 10 mM MgCl2, 0.05% BSA and 0.01% Tween-20.
All screening operations will be performed on a fully integrated robotic system (Kalypsys, San Diego, CA) containing one RX-130 and two RX-90 anthropomorphic robotic arms (Staeubli, Duncan, SC). Library plates will be screened starting from the lowest and proceeding to the highest concentration. Vehicle-only plates, with DMSO being pin-transferred to columns 5-48, will be inserted uniformly at the beginning and the end of each library in order to monitor and record any shifts in the background, which can be affected by reagent dispensers or loss in enzyme activity over time. Screening data will be corrected, normalized, and concentration-effect relationships will be derived by using publicly-available curve fitting algorithms developed in-house (http://ncgc.nih.gov/pub/openhts).

SMILES | activity change, negative = inhibition | outcome
CC(C)(C)NCC(O)c1ccccc1Cl (centres undefined) | -5.61% (inactive) | –
O=c1[nH]oc2c1CCNC2 | 6.57% (inactive) | –
CCC1(c2ccc(N)cc2)CCC(=O)NC1=O (centres undefined) | -7.54% (inactive) | –
Cc1ncsc1CCCl | -6.68% (inactive) | –
C=C(C)[C@H]1CN[C@H](C(=O)O)[C@H]1CC(=O)O | -12.5% (inactive) | –
CN1C(=O)CCS(=O)(=O)C1c1ccc(Cl)cc1 (centres undefined) | -6.63% (inactive) | –
O=P1(N(CCCl)CCCl)NCCCO1 (centres undefined) | -6.38% (inactive) | –
CC(C)N(CCC(C(N)=O)(c1ccccc1)c1ccccn1)C(C)C (centres undefined) | – | inactive
CCCCC/C=C\C/C=C\C/C=C\C/C=C\CCCC(=O)NCC(=O)O | 5.41% (inactive) | –
COc1ccc2c(c1OC)C(=O)O[C@H]2[C@@H]1c2cc3c(cc2CCN1C)OCO3 | -12.3% (inactive) | –
NCCc1ccc(O)cc1 | -9.16% (inactive) | –
CC(C)c1cccc(C(C)C)c1O | -6.05% (inactive) | –
CC(NC(C)(C)C)C(=O)c1cccc(Cl)c1 (centres undefined) | -3.28% (inactive) | –
O=C(O)CCCc1ccc(N(CCCl)CCCl)cc1 | -13% (inactive) | –
